Assay [1] in a line: growth inhibition of DIPG glioma cells, dose response, cell-based, SU-DIPG-XVII, MIPE5.0, CellTiter-Glo, qHTS (AID 1347060).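 As to AC50: cells exposed to compound for 48 hours before viability readout.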 As to conditions: SU-DIPG-XVII viability, CellTiter-Glo ATP luminescence.
Assay [2] in a line: growth inhibition of DIPG glioma cells, dose response, cell-based, SU-DIPG-XIII, MIPE5.0, CellTiter-Glo, qHTS (AID 1347064; cut-off not given, nearly all actives have AC50 up to about 23 µM;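 as to AC50: cells exposed to compound for 48 hours before the viability read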). As to conditions: SU-DIPG-XIII viability, CellTiter-Glo ATP luminescence. For orientation: ATP-based viability assays read luminescence as a measure of living cells.
Assay [3] can be described thus: viability loss in pontine glioma line – cell-based, SU-DIPG-XXV, MIPE5.0, CellTiter-Glo, qHTS, dose response (AID 1347065).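 Also: cells exposed to compound for 48 hours before ATP readout.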 As to conditions: CellTiter-Glo ATP luminescence.
The nature of assay [4]: SU-DIPG-XXV glioma cell viability, MIPE5.0 library, qHTS (AID 1347068; cut-off not given, nearly all actives have IC50 up to about 30 µM;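 as to IC50: cells exposed to compound for 48 hours before viability readout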). A general note: qHTS replaces the single test concentration by a dilution series.
A short description of assay [5]: JHH-DIPG-1 glioma cell viability, MIPE5.0 library, CellTiter-Glo luminescence, qHTS (AID 1347067).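 Also: cells exposed to compound for 48 hours before readout.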 The settings on record: JHH-DIPG-1 glioma viability, CellTiter-Glo ATP luminescence.
Assay [6] can be described thus: sensitizers of A549 cells to miR-34 induction, primary screen, imaging, A549 dox-inducible miR-34, nuclei and caspase counts (AID 1347080;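 active = compounds whose cell count with miR-34 switched on is under 0.7 times the count with it off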). As to conditions: A549 miR-34 inducible, Hoechst nuclei count, 48 h.
Assay [7] in a line: survival rescue of mitochondrial mutant cells in low glucose, primary screen, MELAS cybrids, Rieske KO mouse fibroblasts, CellTiter-Glo (AID 1508586;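 active = mean z-score across replicates of 1.96 or higher in either the MELAS or the Rieske mutant cell line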;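 also: z relative to plate mean and SD of compound and empty wells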).
The mark [8] stands for this setting: stronger effect = lower value, cell number ratio, induced over uninduced.
Where [9] appears, read: measured here: relative caspase fold change +Dox/-Dox.
Setting [10] is: measured here: total cells with miR-34 induction, stronger effect = lower value.
[11] abbreviates: measured here: total cells without miR-34 induction.
Where [12] appears, read: MELAS cybrid survival, CellTiter-Glo 48 h, stronger effect = higher value.
The mark [13] stands for this setting: Rieske KO mouse fibroblast survival, CellTiter-Glo 72 h.

The structures appear in SMILES notation. Results filed as inconclusive are left out. The source made the active and inactive calls. Unless noted, the limit is not given here; nearly all actives have AC50 up to about 26 µM.

Broadly, the AC50 is the concentration giving half of the maximal activity seen. Turning to `Cc1c(F)ccc(C(=O)Nc2cc([N+](=O)[O-])ccc2N2CCN(C)CC2)c1Cl`, in assay [1], the AC50 was 26.3 µM (active). Further, the compound was called inactive in assay [2], in assay [3] and in assay [4].
For `Cc1ccc(S(=O)(=O)Cc2nc(-c3ccc(C(=O)NCc4cccnc4)cc3)oc2C)cc1`, the concentration at half-maximal activity (AC50) in assay [1] was 0.0525 µM (active); in assay [2], 0.0166 µM (active); in assay [3], 0.0148 µM (active); in assay [5], 0.0209 µM (active). The fold change is 0.957 (inactive) in assay [6] (setting [8]) and 0.598 in assay [6] (setting [9]). Further, the cell count in assay [6] (setting [10]) was determined as 5090; in assay [6] (setting [11]), 5320. In addition, the z-score in assay [7] (setting [12]) was -0.778 (inactive); in assay [7] (setting [13]) it was -0.8.
Consider `O=C1CC(c2c[nH]c3ccc(F)cc23)C(=O)N1` (centres undefined), for which the outcome in assay [1], in assay [2], in assay [3] and in assay [4] was inactive.
By IC50 is commonly meant the concentration needed to halve the response being measured. On to `CNC(=O)c1cccc2cc(Oc3ccnc4cc(OCC5(N)CC5)c(OC)cc34)ccc12`, for which the AC50 in assay [1] was 1.48 µM (active); in assay [2], 1.32 µM (active); in assay [3], 1.86 µM (active). The IC50 in assay [4] is 7.42 µM (active).
Take `Cc1c(F)cccc1NC(=O)Nc1ccc(Cl)c(S(=O)(=O)[C@H]2CCCNC2)c1O`: the compound was called inactive in assay [1], in assay [2], in assay [3] and in assay [4].
Consider `C/C(=N\NC(=O)c1cccc(S(=O)(=O)N2CCOCC2)c1)c1cc(Cl)ccc1O`, for which the AC50 was 18.6 µM (active) in assay [1], 9.34 µM (active) in assay [2] and 16.6 µM (active) in assay [3]. In assay [4], the call was inactive.
In the case of `CN1CCN(c2ccc(-c3cccc(CN4CCOCC4)c3)cc2NC(=O)c2c[nH]c(=O)cc2C(F)(F)F)CC1`, the call in assay [1], in assay [2], in assay [3] and in assay [4] was inactive.
As for `CCOC(=O)[C@@]1(CCCCCCOc2ccc(Cl)cc2)CO1`, the compound was classed as inactive in assay [1], in assay [2], in assay [3] and in assay [4].
Consider `Cc1nc(-c2cn3c(n2)-c2ccc(-c4cnn(C(C)(C)C(N)=O)c4)cc2OCC3)n(C(C)C)n1`, for which the AC50 is 0.525 µM (active) in assay [1], 0.295 µM (active) in assay [2] and 0.105 µM (active) in assay [3]. In addition, the IC50 in assay [4] is 1.66 µM (active).
For the compound `O=C(NOCC(O)CO)c1ccc(F)c(F)c1Nc1ccc(I)cc1F` (centres undefined), the AC50 in assay [1] was 0.417 µM (active); in assay [2], 0.525 µM (active); in assay [3] it was 0.934 µM (active); in assay [5] it was 0.166 µM (active). Moreover, the fold change in assay [6] (setting [8]) is 1.1 (inactive); in assay [6] (setting [9]) it was 0.559. In addition, the cell count came out at 2790 in assay [6] (setting [10]) and 2520 in assay [6] (setting [11]). Moreover, the z-score in assay [7] (setting [12]) is -0.718 (inactive); in assay [7] (setting [13]), -0.702.
`Cc1ccc(-c2nc(N)nc3c2nnn3Cc2cccc(CO[C@H]3CCOC3)n2)o1`: the outcome in assay [1], in assay [2], in assay [3] and in assay [4] was inactive.
For the compound `Cc1[nH]c2ccc(F)cc2c1-c1nc2c3cccnc3c3ncccc3c2[nH]1`, the concentration at half-maximal activity (AC50) in assay [1] was 6.79 µM (active); in assay [2] it was 1.35 µM (active); in assay [3], 1.91 µM (active). Also, the IC50 in assay [4] was 2.7 µM (active).
As to `Cc1ccc(Sc2ccccc2N2CCNCC2)c(C)c1`, the AC50 in assay [1] was 11.8 µM (active); in assay [2], 16.6 µM (active); in assay [3] it was 10.5 µM (active); in assay [5] it was 9.34 µM (active). Further, the figures for the fold change in assay [6] (setting [8]) and in assay [6] (setting [9]) were 0.93 (inactive) and 0.501, respectively. Further, the cell count came to 4800 in assay [6] (setting [10]) and 5160 in assay [6] (setting [11]). Also, the z-score is -0.442 (inactive) in assay [7] (setting [12]) and -1.42 in assay [7] (setting [13]).
`COc1cc(/C=C(\C#N)C(=O)Nc2nnc(C(F)(F)F)s2)ccc1OCc1ccc(C(F)(F)F)cc1C(F)(F)F`: the AC50 in assay [1] is 5.25 µM (active); in assay [2], 4.17 µM (active); in assay [3], 3.72 µM (active); in assay [5], 14.8 µM (active). Besides, the fold change in assay [6] (setting [8]) was 0.986 (inactive); in assay [6] (setting [9]) it was 0.417. Moreover, the cell count in assay [6] (setting [10]) worked out at 1620; in assay [6] (setting [11]) it was 1640.
As to `COc1cc2c(cc1OC(C)C)[C@H](c1ccc(Cl)cc1)N(c1ccc(N(C)CC3CCC(N4CCN(C)C(=O)C4)CC3)cc1)C(=O)C2` (some centres undefined), the AC50 in assay [1] was 26.3 µM (active); in assay [2], 20.9 µM (active); in assay [3] it was 26.3 µM (active). Further, in assay [4], the IC50 is 29.5 µM (active).
Consider `O=C(O)c1ccc(CN2CCC(CN[C@@H]3C[C@H]3c3ccccc3)CC2)cc1`, for which the outcome in assay [1], in assay [2], in assay [3] and in assay [4] was inactive.
Turning to `O=C(c1ccc(NS(=O)(=O)c2cccc3cccnc23)cc1)N1CCN(CC2CC2)CC1`, the compound was called inactive in assay [1], in assay [2], in assay [3] and in assay [4].
Consider `Cc1ncc(NC(=O)c2ccc(CN3CCN(C)CC3)c(C(F)(F)F)c2)cc1Nc1nccc(-c2cccnc2)n1`, for which the AC50 in assay [1] is 23.5 µM (active); in assay [2], 9.34 µM (active); in assay [3], 18.6 µM (active). Also, the result in assay [4] was inactive.
In the case of `Cc1ncc(Cl)cc1NCc1ccc(C(=O)NC(CC2CCCC2)C(=O)NC2CC2)s1` (centres undefined), the compound was classed as inactive in assay [1], in assay [2], in assay [3] and in assay [4].
As for `N#CCC1(n2cc(-c3ncnc4[nH]ccc34)cn2)CN(C2CCN(C(=O)c3ccnc(C(F)(F)F)c3F)CC2)C1`, the compound was classed as inactive in assay [1], in assay [2], in assay [3] and in assay [4].
`CC(=NNC(=O)c1cccc(S(=O)(=O)N2CCOCC2)c1)c1cc(Cl)ccc1O`: the results for the AC50 in assay [1], in assay [2] and in assay [3] were 8.33 µM (active), 6.61 µM (active) and 5.9 µM (active), respectively. Also, in assay [4], the compound was called inactive.
As to `COc1cc2ncnc(Oc3cccc(NC(=O)Nc4cc(C(C)(C)C(F)(F)F)on4)c3)c2cc1OC`, the AC50 in assay [1] was 5.9 µM (active); in assay [2], 16.6 µM (active); in assay [3] it was 10.5 µM (active); in assay [5], 14.8 µM (active). Further, the fold change was 0.934 (inactive) in assay [6] (setting [8]) and 0.373 in assay [6] (setting [9]). For the same compound, the results for the cell count in assay [6] (setting [10]) and in assay [6] (setting [11]) were 3270 and 3490, respectively. Also, the z-score is -0.488 (inactive) in assay [7] (setting [12]) and 1.15 in assay [7] (setting [13]).
Consider `COc1cccc(OCCCN)c1-c1cc(Nc2cnc(C#N)cn2)n[nH]1`, for which the AC50 in assay [1] was 0.0332 µM (active); in assay [2] it was 0.0742 µM (active); in assay [3], 0.059 µM (active). In assay [4], the result was inactive.
For `C[C@H]1COCCN1c1cc(C2(S(=O)(=O)C3CC3)CC2)nc(-c2ccc(NC(=S)NCCO)cc2)n1`, the AC50 in assay [1] was 0.295 µM (active); in assay [2] it was 0.332 µM (active); in assay [3], 0.0263 µM (active). Also, in assay [4], the concentration for half-maximal inhibition (IC50) is 4.68 µM (active).

These data come from PubChem BioAssay.
